Source: PubChem BioAssay AID449739 (Vanderbilt High Throughput Screening Facility, 2010)
In all, about 100,000 compounds went through this assay and about 4,200 (4.2%) were called active.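 Rule for the calls: active = single-dose well whose peak fluorescence ratio is a statistical outlier from its plate by either plate-standardised score or position-corrected B-score; inactive = the rest.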 This excerpt belongs to a sample that is enriched for actives.

target: Voltage-dependent T-type calcium channel subunit alpha-1H (Homo sapiens) (UniProt O95180); assay: Cav3.2 calcium influx blockers – cell-based, Fluo-4 calcium fluorescence, FDSS, MLSMR library, primary screen (AID 449739); settings: Cav3.2-expressing cells, at 10 µM, hits give low values
Sequence (O95180 whole entry, looked up): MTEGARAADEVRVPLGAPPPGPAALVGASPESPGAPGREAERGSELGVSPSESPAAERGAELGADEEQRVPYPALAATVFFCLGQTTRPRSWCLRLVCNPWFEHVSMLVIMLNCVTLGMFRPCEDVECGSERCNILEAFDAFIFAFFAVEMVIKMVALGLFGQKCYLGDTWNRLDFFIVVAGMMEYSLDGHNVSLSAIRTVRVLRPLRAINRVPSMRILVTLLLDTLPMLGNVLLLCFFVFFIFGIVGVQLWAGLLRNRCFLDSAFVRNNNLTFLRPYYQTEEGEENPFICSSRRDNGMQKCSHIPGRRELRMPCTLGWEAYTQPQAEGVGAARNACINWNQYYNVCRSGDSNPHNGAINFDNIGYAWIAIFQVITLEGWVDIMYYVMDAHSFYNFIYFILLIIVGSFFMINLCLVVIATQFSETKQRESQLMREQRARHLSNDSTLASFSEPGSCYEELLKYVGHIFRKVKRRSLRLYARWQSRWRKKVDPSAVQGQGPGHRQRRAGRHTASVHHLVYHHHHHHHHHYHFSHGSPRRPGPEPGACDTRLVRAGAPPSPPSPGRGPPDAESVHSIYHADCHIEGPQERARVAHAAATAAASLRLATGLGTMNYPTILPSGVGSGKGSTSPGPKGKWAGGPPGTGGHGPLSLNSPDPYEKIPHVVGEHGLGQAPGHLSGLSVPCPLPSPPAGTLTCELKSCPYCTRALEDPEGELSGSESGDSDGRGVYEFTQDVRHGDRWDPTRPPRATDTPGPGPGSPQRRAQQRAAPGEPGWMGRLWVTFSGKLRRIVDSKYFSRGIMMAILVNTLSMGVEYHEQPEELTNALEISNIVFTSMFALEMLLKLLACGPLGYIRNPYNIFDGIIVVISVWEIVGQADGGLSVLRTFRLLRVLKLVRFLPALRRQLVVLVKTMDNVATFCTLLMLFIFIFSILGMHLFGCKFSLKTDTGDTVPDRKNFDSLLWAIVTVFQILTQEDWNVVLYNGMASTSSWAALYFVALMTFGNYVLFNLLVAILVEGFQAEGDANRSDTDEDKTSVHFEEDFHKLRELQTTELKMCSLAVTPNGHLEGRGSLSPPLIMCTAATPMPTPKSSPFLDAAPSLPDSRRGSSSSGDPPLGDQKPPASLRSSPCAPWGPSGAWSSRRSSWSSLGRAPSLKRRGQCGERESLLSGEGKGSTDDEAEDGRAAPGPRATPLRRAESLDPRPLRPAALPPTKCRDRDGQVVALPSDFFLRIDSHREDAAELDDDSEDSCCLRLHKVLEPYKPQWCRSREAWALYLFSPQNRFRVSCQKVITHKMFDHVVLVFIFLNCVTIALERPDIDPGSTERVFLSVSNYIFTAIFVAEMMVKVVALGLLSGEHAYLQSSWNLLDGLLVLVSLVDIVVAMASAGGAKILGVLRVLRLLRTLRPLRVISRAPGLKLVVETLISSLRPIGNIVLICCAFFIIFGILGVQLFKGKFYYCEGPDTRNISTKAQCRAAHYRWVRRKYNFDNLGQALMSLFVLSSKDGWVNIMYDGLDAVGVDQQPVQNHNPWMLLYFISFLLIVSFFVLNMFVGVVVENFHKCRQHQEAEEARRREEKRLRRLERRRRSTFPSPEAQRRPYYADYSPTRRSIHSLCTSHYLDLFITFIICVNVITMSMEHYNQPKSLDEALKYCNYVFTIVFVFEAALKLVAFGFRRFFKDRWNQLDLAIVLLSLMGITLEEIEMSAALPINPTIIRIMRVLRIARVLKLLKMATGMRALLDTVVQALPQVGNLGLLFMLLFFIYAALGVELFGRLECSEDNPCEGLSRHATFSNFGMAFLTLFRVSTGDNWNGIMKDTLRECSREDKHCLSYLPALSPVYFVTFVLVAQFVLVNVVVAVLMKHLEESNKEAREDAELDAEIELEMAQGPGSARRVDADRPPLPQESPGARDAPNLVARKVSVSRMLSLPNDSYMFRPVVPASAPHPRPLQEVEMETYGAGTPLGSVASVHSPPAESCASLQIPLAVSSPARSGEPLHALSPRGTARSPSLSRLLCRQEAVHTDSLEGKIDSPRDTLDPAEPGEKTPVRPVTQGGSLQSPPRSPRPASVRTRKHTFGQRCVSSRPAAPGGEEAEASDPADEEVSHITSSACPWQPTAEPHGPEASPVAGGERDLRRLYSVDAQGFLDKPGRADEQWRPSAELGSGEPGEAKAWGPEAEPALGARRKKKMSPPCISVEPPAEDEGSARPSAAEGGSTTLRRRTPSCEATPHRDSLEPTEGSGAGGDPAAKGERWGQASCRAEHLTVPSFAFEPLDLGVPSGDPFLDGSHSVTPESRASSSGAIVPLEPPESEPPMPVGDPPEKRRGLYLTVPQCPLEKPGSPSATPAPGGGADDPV

SMILES	B-score
COc1ccc(OC)c(NC(=O)CN2CCN(C(=O)c3ccco3)CC2)c1	1.23 (inactive)
CC1=NN(C(=O)Cc2ccc(C)cc2)C(O)(c2cccnc2)C1 (stereo not drawn)	0.437 (inactive)
Cc1cc(C(=O)NCCCc2ccccc2)no1	0.538 (inactive)
COC(=O)C1=C(C)Nc2ncnn2C1c1ccco1 (stereo not drawn)	-0.126 (inactive)
Cc1cn(C)c(=O)n(C)c1=O	0.776 (inactive)
O=C(O)c1cnn2c(C(F)(F)F)cc(-c3ccccc3)nc12	1.18 (inactive)
Cc1nnc(SCC(=O)N2CCc3ccccc3C2)s1	0.719 (inactive)
CC(C)CNC(=O)CC(c1ccccc1)c1c(O)ccc2ccccc12 (stereo not drawn)	-6.12 (active)
COc1cc(/C=N/NC(=O)Nc2ccccc2)ccc1OCCOc1ccccc1C	-1.44 (inactive)
Cc1ccc(C(C(=O)NC2CCCC2)N(Cc2ccco2)C(=O)CCC(=O)Nc2ccccn2)cc1 (stereo not drawn)	0.124 (inactive)
O=C(CSc1nnc(-c2ccco2)n1Cc1ccccc1)NC(=O)NCc1ccco1	-1.76 (inactive)
O=c1oc2cc(O)ccc2cc1-c1ccc(F)cc1	-0.437 (inactive)
CCOC(=O)/C=C/CN(C(=O)OC(C)(C)C)S(=O)(=O)N1CC=CC1	0.152 (inactive)
O=C(N/N=C/c1ccc(O)c(O)c1)C1c2ccccc2Oc2ccccc21	1.05 (inactive)
CCOC(=O)C(C)Sc1nc2ccccc2c(=O)n1CC1CCCCC1 (stereo not drawn)	-2.88 (inactive)
CS(=O)(=O)N1CCN(c2ccc(C(=O)NC3C4CC5CC(C4)CC3C5)cc2[N+](=O)[O-])CC1 (stereo not drawn)	0.716 (inactive)
COc1ccc(C#Cc2c(-c3ccc(OC)cc3)oc3ccc(-c4ccc5c(c4)OCO5)cc23)cc1	-2.98 (inactive)
C=C(C)C(=O)Nc1cccc(C2=NOC3(C2)C[C@H](C(N)=O)N(C(=O)C(c2ccccc2)c2ccccc2)C3)c1 (stereo partly drawn)	-0.703 (inactive)
O=C1N[C@@H](Cc2ccccc2)C(=O)N2[C@@H]3N(S(=O)(=O)c4ccc(F)cc4)c4ccccc4[C@]3(Br)C[C@@H]12	0.27 (inactive)
C=C1C2C[C@H](O)C(C)(C)[C@@]2(O)[C@H](O)C[C@]23C[C@@](C)(O)[C@H](CC[C@H]12)[C@H]3O (stereo partly drawn)	0.00132 (inactive)

SMILES	B-score
COc1cc(/C=N/O)cc(Br)c1OS(=O)(=O)c1ccc(C)cc1	-2.65 (inactive)
N#Cc1cc([N+](=O)[O-])ccc1Oc1cccc(/C=N/NC(=O)c2ccc(Cl)cc2)c1	-0.086 (inactive)
C#CCOCCOCCOCCNc1nc(N2CCN(C(=O)[C@H](CCC(=O)O)n3cc(C(N)CO)nn3)CC2)nc(N2CCN(C(=O)[C@H](Cc3ccc(O)cc3)n3cc(C(N)[C@H](C)CC)nn3)CC2)n1 (stereo partly drawn)	-0.353 (inactive)
COc1ccccc1N1CCN(CCCCOc2ccc(F)cc2)CC1	-5.88 (active)
Cc1cnc(NC(=O)CSc2nnc(-c3ccc(Cl)cc3Cl)n2N)s1	-4.55 (active)
COc1cccc(NC(=O)c2nn(C34CC5CC(CC(C5)C3)C4)cc2[N+](=O)[O-])c1	-4.14 (active)
CNC(=S)N1N=C(c2ccccc2)CC1c1ccc(Br)cc1 (stereo not drawn)	-7.33 (active)
CCC(C)NC(=O)CSC1=Nc2ccccc2C2=NC(CCC(=O)NCc3ccco3)C(=O)N12 (stereo not drawn)	0.161 (inactive)
CC(C)NC(=O)CSc1ccccc1C(=O)NCc1ccc2c(c1)OCO2	0.374 (inactive)
COC(=O)CN(C(=S)Nc1ccc(Cl)cc1)C1CC(=O)N(c2ccc(OC)cc2)C1=O (stereo not drawn)	-0.0552 (inactive)
Cc1ccc(-c2cc(=O)c3ccc(Cl)cc3[nH]2)cc1	-0.0223 (inactive)
CC1=CC(C)(C)Nc2ccc(OC(=O)C(Cc3ccccc3)N3C(=O)C4CCCCC4C3=O)cc21 (stereo not drawn)	-5.23 (active)
O=C(NCCCCc1ccccc1)C1CC(c2ccc([N+](=O)[O-])cc2)=NO1 (stereo not drawn)	-2.65 (inactive)
COC(=O)CN(c1nc(C)c(Cl)c(OC)n1)S(=O)(=O)c1ccc(C)cc1	-3.54 (active)
NC(=O)C1=C[C@H](c2csc3ccccc23)C[C@H](OCc2ccc(CO)cc2)O1	0.00737 (inactive)
COc1ccc(C(C(=O)NCc2ccccc2)N(Cc2cccs2)C(=O)c2cnccn2)cc1 (stereo not drawn)	-0.0118 (inactive)
O=Cc1c(N2CCN(c3cccc(Cl)c3)CC2)nc2ccccn2c1=O	-1.81 (inactive)
COC(C[C@H](O)CC(=O)COCc1ccccc1)OC	0.759 (inactive)
COc1ccc(-n2c(Cc3cccn3C)nnc2SCC(=O)Nc2cc(C)cc(C)c2)cc1	-8.52 (active)
Cc1ccc(-c2nn(-c3ccccc3)cc2/C=N/NC(=O)c2ccc3c(c2)OCO3)cc1	-3.75 (inactive)

SMILES	B-score
C=CCCN(Cc1ccccc1)S(=O)(=O)c1ccccc1Br	0.0805 (inactive)
O=C(Cc1ccc2c(c1)CCCC2)Nc1ccccc1Cl	-0.144 (inactive)
O=C(NC1CC1)C1=C[C@H](c2coc3ccccc3c2=O)C[C@H](OCCCCO)O1	0.0579 (inactive)
CN1CCN(c2nc3c(c(=O)[nH]c(=O)n3C)n2Cc2cccc3ccccc23)CC1	0.465 (inactive)
COC(=O)c1sccc1NC(=O)CCC1CCCC1	-0.847 (inactive)
C#Cc1ccc([C@@H]2C=C(C(=O)O)O[C@H](OCCCCO)C2)cc1	-1.58 (inactive)
Cc1nc(NC(=O)c2cccc(Cl)c2)sc1-c1csc(Nc2cccc(Cl)c2)n1	1.63 (inactive)
O=c1cc(N2CCN(Cc3ccccc3)CC2)c(-c2ccccc2)n[nH]1	0.119 (inactive)
O=C(CN1CCN(S(=O)(=O)c2ccc3ccccc3c2)CC1)NC(=O)NC1CCCCC1	-8.92 (active)
COCCCn1c(Cc2csc(Nc3cccc(Cl)c3)n2)nnc1SCC(=O)OC1CCCCC1	-7.39 (active)
C#CCOCCOCCOCCNc1nc(N2CCN(C(=O)[C@H](C(C)C)n3cc(CCO)nn3)CC2)nc(N2CCN(C(=O)[C@H]([C@@H](C)CC)n3cc(CCCN=C(N)N)nn3)CC2)n1	0.0921 (inactive)
COc1ccc(CN2[C@@H](CC(=O)O)c3cc(F)ccc3S2(=O)=O)cc1	-2.11 (inactive)
CCCCNC(=O)c1onc(CSc2cccc(OC)c2)c1C(=O)O	-0.115 (inactive)
COc1ccc(CCNC(=O)CCCCn2c(=O)[nH]c3ccccc3c2=O)cc1OC	0.545 (inactive)
COc1ccc(C(=O)Nc2nc(-c3ccc(OC)cc3)c(-c3ccc([N+](=O)[O-])cc3)s2)cc1	-2.13 (inactive)
COCCCn1c(SCC(=O)Nc2ccccc2)nnc1-c1ccncc1	-1.03 (inactive)
CC(C)Nc1ncnc2c1nnn2Cc1ccccc1	0.849 (inactive)
O=S(=O)(c1cnccc1N1CCN(/N=C/c2ccc(Br)cc2)CC1)N1CCCCC1	-0.791 (inactive)
